S2 tox: viability counter-screen for ATXN expression inhibitors. Potency, µM (titrated, usually from 56.7 µM), most hits filed as cytotoxic. 400,000 tested, 0.49% active. S2 cells (HEK-293 line with an ATXN2-luciferase reporter) viability, CellTiter-Fluor protease fluorescence, 24 h; further: nearly all actives have a fitted effect of over 40% in size
HepG2 viability: counter-screen for TGF-b inhibitors: cytotoxicity in HepG2 cells; HepG2 CAGA-GFP viability, ATP luminescence, 18 h; 410,000 tested, 0.76% active; AID 588856; Potency, µM (doses to about 46.1 µM), hits mostly cytotoxic
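CellTiter-Glo luminescence gave cytotoxicity after 18 hours at 37 degrees C. The cells were HepG2 CAGA-GFP in 1% FBS DMEM, stimulated with 500 pg/mL TGF-beta after compound addition. %Activity was normalised to no-cell wells (complete cell-killing) and DMSO (no toxicity), and curves were fitted and classified.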
TGFb inhibitor: blocks TGF-b signaling. AID 588855. HepG2 CAGA-GFP TGF-b/SMAD3 reporter, GFP fluorescence, 18 h; TGF-beta stimulated, 500 pg/mL final. 410,000 tested, 1.2% active. Potency, µM (titrated, usually from 46.1 µM), usual class: inhibitors; further: nearly all actives have a fitted effect of over 65% in size
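GFP signal (ex488/em500-530) from TGF-beta-stimulated HEPG2 CAGA-GFP cells, 500 pg/mL final, 18 h at 37 degrees C in DMEM plus 1% FBS, normalized to unstimulated and DMSO-stimulated controls.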
mIDH1 inhibitor: inhibitors of human mutant IDH1 R132H. O75874. AID 602179. Potency, µM (doses to about 76.6 µM), hits mostly inhibitors. 390,000 tested, 0.093% active. IDH1-R132H enzyme, NADPH consumption, diaphorase/resazurin fluorescence; further: nearly all actives have a fitted effect of over 65% in size
Target sequence (O75874 whole entry R132H, stated change not applied): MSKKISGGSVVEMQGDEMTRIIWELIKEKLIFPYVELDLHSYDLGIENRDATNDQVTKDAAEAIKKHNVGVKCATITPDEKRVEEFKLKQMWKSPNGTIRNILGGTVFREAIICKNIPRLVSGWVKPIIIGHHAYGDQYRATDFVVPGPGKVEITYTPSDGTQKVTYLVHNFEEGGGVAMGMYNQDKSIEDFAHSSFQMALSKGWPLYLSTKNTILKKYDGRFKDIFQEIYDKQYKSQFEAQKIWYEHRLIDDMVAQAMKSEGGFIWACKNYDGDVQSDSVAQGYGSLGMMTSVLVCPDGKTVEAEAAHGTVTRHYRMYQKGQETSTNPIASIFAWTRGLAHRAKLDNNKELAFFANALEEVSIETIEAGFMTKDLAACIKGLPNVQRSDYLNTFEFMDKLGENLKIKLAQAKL
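IDH1-R132H (0.5 ug/mL) preincubated 30 min with compound, then NADPH (0.016 mM) and alpha-KG (2 mM) added; 80 min at RT, pH 7.5. Remaining NADPH coupled via diaphorase/resazurin to fluorescence (540/590 nm); concentration-response curves normalized to no-enzyme control.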
LDHA block: inhibitors of human lactate dehydrogenase A. P00338. purified LDHA, NADH/diaphorase-resazurin fluorescence; stronger effect = lower value. activity change, % (values are at about 110 or 230 µM). 480,000 tested, 0.15% active. AID 1347041; in the data active means activity change below about -30%; inconclusive means mostly about -25% to -30%
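Resorufin fluorescence (ex540/em590), read at 0 and 20 min after diaphorase/resazurin addition, reports the NADH left after a 5 min room-temperature reaction of 2 nM human LDH5 with 0.06 mM NADH and 0.2 mM pyruvate.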
ATXN2 expr inh: inhibitors of ATXN2 expression | HEK-293 ATXN2-luciferase reporter, luminescence, 24 h | Potency, µM (series often up to 57 µM), usual class: inhibitors | 360,000 tested, 0.72% active | AID 1745845; further: nearly all actives have a fitted effect of over 55% in size
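ATXN2-luciferase reporter cells (luciferase flanked by upstream and downstream ATXN2 gene portions) were treated 24 h at 37 °C with compounds at up to 57 uM. SteadyGlo luminescence gave expression; GF-AFC fluorescence gave viability.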
Of the large screens only hits and unclear results are named; the others gave an inactive call; ! = not confirmed by another sample. Compounds with a hit are over-represented: about 2.2% of the library has one in this group of screens. Unless noted, the call rests on the fitted dose curve; in most records, active means well fitted curve in the direction sought with a large enough effect; inconclusive means small, poorly fitted or top-dose-only effect, or another doubt; inactive means no such curve, though single readings can be large; an effect the other way counts as inactive or inconclusive.

COc1ccccc1CNC(=O)CN(C)S(=O)(=O)c1ccc(Br)s1	none
Cc1ccc([C@H]2C[C@@H](n3cc(-c4ccc(F)cc4)nn3)[C@H](O)CN2Cc2cccs2)cc1	none
O=[N+]([O-])c1cccc(-c2n[nH]c(=S)n2-c2ccc(Br)cc2)c1	LDHA block -32
COc1nc(OC)nc(N2CCC(C(=O)NC3CC3)CC2)n1	none
CCn1c(SCc2ccc(C(=O)Nc3cc(C)cc(C)c3)cc2)nnc1-c1ccncc1	none
O=C(CCCn1c(=O)[nH]c2ccc(Br)cc2c1=O)N1CCN(c2cccc(Cl)c2)CC1	TGFb inhibitor 5.01µM
COC(=O)c1ccc(C(=O)N(Cc2ccccc2)c2ccccc2)cc1	none
CCC(C(=O)NC1CCCCC1)n1c(SCc2cccc(C)c2)nc2ccncc21 (configuration not stated)	S2 tox inconclusive, TGFb inhibitor 12.6µM
COc1ccccc1Nc1nn2c(=O)c3ccc(C(=O)NCCC4=CCCCC4)cc3nc2s1	HepG2 viability 5.01µM, TGFb inhibitor 5.01µM, ATXN2 expr inh 3.16µM (no result: S2 tox)
C#CCN(C[C@@H]1[C@@H](OC(=O)NC2CCCC2)[C@@H](OC(=O)NC2CCCC2)Cn2c(=O)ccc(=O)n21)S(=O)(=O)c1ccc(C)cc1	S2 tox 11µM, TGFb inhibitor inconclusive, ATXN2 expr inh inconclusive
Cc1ccc(S(=O)(=O)Nc2ccc(O)c3cccnc23)cc1	S2 tox inconclusive, TGFb inhibitor inconclusive, ATXN2 expr inh 22µM
CCc1ccccc1N(CC)C(=O)c1cc2c(s1)-c1ccccc1SC2	none (no result: S2 tox, TGFb inhibitor, mIDH1 inhibitor, ATXN2 expr inh)
Cc1cccc(Cn2c(SCc3ccc(C(=O)N4CCCCCC4)cc3)nc3ccncc32)c1	TGFb inhibitor 12.6µM (no result: S2 tox, ATXN2 expr inh)
CCOc1ccc(NC(=O)CN2CCN(CC(=O)Nc3ccc(Cl)c(C(F)(F)F)c3)CC2)cc1	S2 tox inconclusive, HepG2 viability 12.6µM, TGFb inhibitor inconclusive, ATXN2 expr inh inconclusive
COc1cccc(/C=N/Nc2nnc(C)n2N)c1O	TGFb inhibitor 7.9µM
CCC/C(=C1/c2ccccc2C(=O)N1c1ccccc1)c1cnc(OC)nc1	TGFb inhibitor 13µM
CC1CC(C)C[N+](=C2C=C(N3CCCC3)CC(C)(C)C2)C1 (configuration not stated)	S2 tox inconclusive, TGFb inhibitor inconclusive, LDHA block -99.2, ATXN2 expr inh inconclusive
O=c1c(Cl)c(Cl)cnn1Cc1nnc(-c2ccccc2Br)o1	TGFb inhibitor 16µM, ATXN2 expr inh inconclusive (no result: S2 tox)
CCCCn1c(N)c(N(CCOC)C(=O)c2ccc(-c3ccccc3)cc2)c(=O)[nH]c1=O	none
Cc1ncc(C[n+]2csc(CCO)c2C)c(N)n1	none
CCc1ccc(NC(=O)c2ccc(Cn3nc(N4CCN(c5ccccc5)CC4)ccc3=O)o2)cc1	TGFb inhibitor inconclusive (no result: S2 tox, ATXN2 expr inh)
NS(=O)(=O)c1ccc(NC2=CC(=O)C(=O)c3ccccc32)cc1	TGFb inhibitor 8.9µM, ATXN2 expr inh inconclusive
CCOC(=O)c1ccc(NC(=O)Nc2c[nH]c(=O)[nH]c2=O)cc1	HepG2 viability 3.16µM
Cc1cc(Cl)c(OCCCNCc2ccccc2)c(Br)c1	S2 tox inconclusive, HepG2 viability 10µM, TGFb inhibitor inconclusive, ATXN2 expr inh inconclusive
Cc1cccc(N2CCN(C(=O)NC3CCCCC3)CC2C)c1 (configuration not stated)	S2 tox inconclusive, ATXN2 expr inh 22.4µM
O=C(c1sc2ccccc2c1Cl)N(Cc1cccs1)C1CCS(=O)(=O)C1 (configuration not stated)	TGFb inhibitor inconclusive
CC[N+](C)(C)c1ccc(/C=C/c2ccnc3ccccc23)cc1	TGFb inhibitor 11.2µM (no result: S2 tox, mIDH1 inhibitor, LDHA block, ATXN2 expr inh)
Nc1nc(Cl)nc2c1ncn2[C@@H]1O[C@H](CO)[C@@H](O)[C@H]1F	ATXN2 expr inh 0.0097µM (no result: S2 tox, HepG2 viability, TGFb inhibitor, mIDH1 inhibitor, LDHA block)
CCCN(CC(=O)Nc1ccc(C)cc1Br)CC(=O)Nc1ccc(F)c(F)c1F	S2 tox inconclusive, TGFb inhibitor inconclusive
CC(=NNc1nc2ccccc2s1)c1ncccn1	S2 tox 1.4µM, TGFb inhibitor 0.79µM, ATXN2 expr inh inconclusive
CCCNC(=O)c1cc2c(c(-c3cccc(-c4ccc(F)cc4)c3)n1)[C@H](CCO)N(S(=O)C(C)(C)C)C2 (some centres not stated)	S2 tox inconclusive, TGFb inhibitor inconclusive, ATXN2 expr inh inconclusive (no result: mIDH1 inhibitor)
CCOc1cc(C(=O)Nc2ccc(S(=O)(=O)Nc3cc(OC)nc(OC)n3)cc2)cc(OCC)c1OCC	none
CCCCN(C(C)=O)c1ccc2c(c1)C1CC2CCN1C(=O)OCc1ccccc1 (configuration not stated)	S2 tox inconclusive, TGFb inhibitor 12.6µM, ATXN2 expr inh inconclusive
CCOC(=O)C1CCCN(C(=O)c2ccc(S(=O)(=O)NCc3ccco3)cc2)C1 (configuration not stated)	none
O=S(=O)(Nc1cc(F)ccc1F)c1ccc2[nH]c3c(c2c1)CCCCC3	S2 tox inconclusive, HepG2 viability 11.2µM, TGFb inhibitor inconclusive, ATXN2 expr inh inconclusive
O=C1c2ccccc2-c2onc3ccc(NCc4ccco4)c1c23	S2 tox 14.1µM, ATXN2 expr inh inconclusive
C=CCOc1ccc(C=Nc2ccc(Cl)cc2)c(O)c1	S2 tox inconclusive
O=C(O)c1ccccc1NS(=O)(=O)c1cccc(C(F)(F)F)c1	none
CSc1ncnc2c1ncn2CCCNCc1ccc2c(c1)OCO2	none
C=CC[C@H](CC(=O)N(CCO)Cc1ccccc1)C(=O)N[C@H](COC(=O)[C@H](CC=C)CC(=O)OC(C)(C)C)Cc1ccccc1	S2 tox 22.4µM, TGFb inhibitor inconclusive
CC1CC(C)CN(CCCNC(=O)c2cc3c(s2)-c2ccccc2OC3)C1 (configuration not stated)	S2 tox inconclusive, TGFb inhibitor inconclusive, ATXN2 expr inh 25.1µM
CCCN1CCC(=NNc2ccc(S(=O)(=O)N3CCOCC3)cc2[N+](=O)[O-])CC1	HepG2 viability 14µM
CCOc1ccc2cc(S(=O)(=O)N3CCN(C)CC3)ccc2c1	none
NS(=O)(=O)c1ccc(N2N=C(c3ccccc3)CC2c2cccc(F)c2)cc1 (configuration not stated)	TGFb inhibitor inconclusive
CCn1c(CNc2ccccc2Cl)nnc1SCC(=O)NCc1ccccc1	none
COC(=O)c1ccc2nc(C3CCCCC3)c(Cc3ccc(OC)cc3C)n2c1	none (no result: mIDH1 inhibitor)
COc1cc(C(=O)N2CCN(c3cccc(Cl)c3)CC2)ccc1OCC(=O)N1CCOCC1	none (no result: ATXN2 expr inh)
COC(=O)c1cc(=O)n(CCc2ccccc2F)c(=Nc2ccc(F)c(Cl)c2)s1	TGFb inhibitor inconclusive, ATXN2 expr inh 26.7µM (no result: S2 tox)
CCNc1sc(C(C)=O)c(N)c1C#N	LDHA block -34.9 (no result: S2 tox, HepG2 viability, TGFb inhibitor, mIDH1 inhibitor, ATXN2 expr inh)

Bioassay records from PubChem.
